From PubChem
RBX1-CUL1 inh = inhibitors of human ROC1-CUL1 ubiquitin ligase activity | E3 ubiquitin-protein ligase RBX1 (Homo sapiens) + Cullin-1 (Homo sapiens), P62877+Q13616 | in vitro K48 di-Ub FRET, acceptor:donor ratio, 45 min | inhibition, % at 10 µM | 0.6% of 140,000 active; in the data active = inhibition above about 25%
Target sequence (P62877 whole entry, looked up): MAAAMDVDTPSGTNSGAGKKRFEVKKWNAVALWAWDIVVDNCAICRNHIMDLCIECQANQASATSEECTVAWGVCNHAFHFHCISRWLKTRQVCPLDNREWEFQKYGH
Target sequence (Q13616 whole entry, looked up): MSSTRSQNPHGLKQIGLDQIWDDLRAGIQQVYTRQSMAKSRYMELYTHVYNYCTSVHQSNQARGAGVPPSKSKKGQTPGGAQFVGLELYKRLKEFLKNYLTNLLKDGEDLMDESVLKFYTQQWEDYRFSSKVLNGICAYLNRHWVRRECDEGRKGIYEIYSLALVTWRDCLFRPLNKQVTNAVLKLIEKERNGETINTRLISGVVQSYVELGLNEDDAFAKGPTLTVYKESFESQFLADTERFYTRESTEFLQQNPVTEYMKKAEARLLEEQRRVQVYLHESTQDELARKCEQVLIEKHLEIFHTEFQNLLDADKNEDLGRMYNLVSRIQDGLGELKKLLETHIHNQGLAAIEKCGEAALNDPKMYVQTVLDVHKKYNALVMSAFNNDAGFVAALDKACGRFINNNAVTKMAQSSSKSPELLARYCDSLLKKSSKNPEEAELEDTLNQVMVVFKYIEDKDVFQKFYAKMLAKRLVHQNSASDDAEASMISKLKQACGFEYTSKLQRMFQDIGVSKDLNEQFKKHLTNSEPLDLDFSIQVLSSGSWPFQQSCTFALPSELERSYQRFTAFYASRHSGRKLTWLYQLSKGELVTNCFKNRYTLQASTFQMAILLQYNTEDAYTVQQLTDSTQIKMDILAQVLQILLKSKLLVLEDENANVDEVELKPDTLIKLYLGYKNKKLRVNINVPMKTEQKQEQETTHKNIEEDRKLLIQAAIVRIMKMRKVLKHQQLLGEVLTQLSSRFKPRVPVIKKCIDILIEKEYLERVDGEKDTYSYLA
An asterisk follows results filed as active. The sample as a whole holds a higher share of hits than the screen did.

`COc1ccc2c(c1O)SC(=O)C2` gave RBX1-CUL1 inh 106*.
Screening COC(=O)c1cc2c(-c3ccccc3)cc3ccccn3c-2c1C(=O)OC returned RBX1-CUL1 inh 5.
COc1ccc(C2C(C(=O)/C=C/c3ccccc3)C(=O)C(=O)N2CCOCCO)cc1 (stereo not drawn) was read as RBX1-CUL1 inh 2.
`COc1cc(C=C2C(=O)OC(c3ccccc3)OC2=O)cc(Cl)c1O` (stereo not drawn) gave RBX1-CUL1 inh 8.
Screening Cc1ccc(COc2ccc(Cl)cc2/C=C2\C(=O)NN(c3ccccc3)C2=O)cc1 returned RBX1-CUL1 inh 9.
For Cc1cc(Cl)ccc1NC(=O)c1ccccc1F the results were RBX1-CUL1 inh 6.
For CC(NC(=O)C12C=CC(=O)C1C1C=CC2C1)c1ccccc1 (stereo not drawn) the results were RBX1-CUL1 inh 3.
Cc1ccccc1COc1ccc(Cl)cc1/C=C1\C(=O)NN(c2ccccc2)C1=O was read as RBX1-CUL1 inh 9.
For CCOC(=O)c1cccc(-n2c(C)cc(C=C3C(=O)N(C)C(=O)N(C)C3=O)c2C)c1 the results were RBX1-CUL1 inh 4.
O=c1c(SCc2ccco2)c(SCc2ccco2)cnn1-c1ccccc1 was read as RBX1-CUL1 inh 31*.
CCN(CC)CCN(C)C(=O)c1cc(COc2ccc(C)c(C)c2)on1 was read as RBX1-CUL1 inh -2.
O=C1N=C2CCCCCC2C(=O)N1CCCn1ccnc1 (stereo not drawn) was read as RBX1-CUL1 inh 10.
For CCN(CC)CCCNC(=O)c1ccc(C)cc1 the results were RBX1-CUL1 inh 6.
`C=CCN1C(=O)NC(=O)/C(=C/c2cc(I)cc(I)c2OC)C1=O` gave RBX1-CUL1 inh -7.
For Cc1ccc(N2C(=O)/C(=C\c3cn(CC(=O)NCc4cccs4)c4ccccc34)C(=O)NC2=S)cc1C the results were RBX1-CUL1 inh 1.
`O=C(NCCSCc1ccco1)c1ccc(C2SCC(=O)N2Cc2ccccc2)cc1` (stereo not drawn) gave RBX1-CUL1 inh 3.
For COc1cc(/C=C2\SC(=O)N(c3ccc(Cl)cc3)C2=O)c(Br)cc1OCC(=O)O the results were RBX1-CUL1 inh 41*.
Screening COC(=O)c1ccc(NC(=O)CSc2nc(C)nc3sc4c(c23)CCC4)cc1 returned RBX1-CUL1 inh 3.
Cc1ccc(C)c(OC(=O)c2ccc(=O)oc2)c1 was read as RBX1-CUL1 inh 28*.
For C=CCn1c(SCC(=O)Nc2ccccc2OCC)nc2sc3c(c2c1=O)CCCC3 the results were RBX1-CUL1 inh -4.
For O=C(/C=C/c1c(Cl)cccc1Cl)Nc1ncccn1 the results were RBX1-CUL1 inh -3.
COc1ccc(-n2c(SCCN3CCOCC3)nnc2-c2cccs2)cc1 was read as RBX1-CUL1 inh 2.
`COc1cc(/C=C2/C(=O)NN(c3ccc(C)cc3)C2=O)cc(Cl)c1OC` gave RBX1-CUL1 inh 8.
`N#C/C(=N\Nc1c(Cl)cc(Cl)cc1Cl)C(=O)c1ccccc1` gave RBX1-CUL1 inh -10.
For CCC(c1ccccc1)C(CC)c1ccccc1 (stereo not drawn) the results were RBX1-CUL1 inh -11.
Screening Cc1ccc(CCC(=O)N2CC(=O)Nc3ccccc32)cc1 returned RBX1-CUL1 inh -4.
O=C1NN(c2ccc(F)c(Cl)c2)C(=O)/C1=C/c1ccc(-c2ccc(Cl)cc2)o1 was read as RBX1-CUL1 inh -7.
For O=S(=O)(NC(c1ccccc1)(c1cc2ccccc2[nH]1)c1cc2ccccc2n1S(=O)(=O)c1ccccc1)c1ccccc1 (stereo not drawn) the results were RBX1-CUL1 inh 3.
`COc1cc(C(=O)NCc2cn3ccsc3n2)ccc1OC1CCN(C(C)=O)CC1` gave RBX1-CUL1 inh 2.
Clc1ccc(-c2csc(N/N=C\c3cccs3)n2)c(Cl)c1 was read as RBX1-CUL1 inh -2.
`CN1CCC(N2CCCC(C(=O)NCCc3ccc(Cl)cc3)C2)CC1` (stereo not drawn) gave RBX1-CUL1 inh 0.
O=C(NC1CC1)c1ccc(CN2CCCCC2)cc1 was read as RBX1-CUL1 inh 5.
`Nc1nc(N)c2c(F)cccc2n1` gave RBX1-CUL1 inh 13.
`O=C1NC(=S)N(c2cccc(F)c2)C(=O)/C1=C/c1cccn1-c1cccc(C(F)(F)F)c1` gave RBX1-CUL1 inh 7.
For COc1cc(/C=C2\C(=O)NN(c3ccccc3)C2=O)cc(Br)c1OCc1ccccc1C the results were RBX1-CUL1 inh 94*.
For COC(=O)C1C(=N)OC2=C(C(=O)CCC2)C1c1cccc(Br)c1 (stereo not drawn) the results were RBX1-CUL1 inh 106*.
Screening CS(=O)(=O)N1CCC(Oc2cccc(C(=O)N3CCc4sccc4C3)c2)CC1 returned RBX1-CUL1 inh 0.
Screening CC(O)Cn1c(CC#N)nc2ccccc21 (stereo not drawn) returned RBX1-CUL1 inh 0.
`CCOc1nc(Br)c2ccccc2c1Br` gave RBX1-CUL1 inh 3.
CCCN1C(=O)c2ccc(C(=O)Nc3ccc(Br)cc3C(=O)O)cc2C1=O was read as RBX1-CUL1 inh 9.
For CCOc1ccc2nc(N3CCCN(Cc4cccn4-c4ccccn4)CC3)nc(C)c2c1 the results were RBX1-CUL1 inh 2.
CC(=O)Nc1ccc(-n2cccc2)cc1 was read as RBX1-CUL1 inh -3.
For CN(Cc1cccc2ncccc12)C(=O)CC1(c2cccc(C(F)(F)F)c2)CC(=O)N(C2CC2)C1=O (stereo not drawn) the results were RBX1-CUL1 inh 6.
`Cc1nsc2nc3c(F)c(F)c(N[C@@H](C)c4ccccc4)c(F)c3cc12` gave RBX1-CUL1 inh 9.
Screening Cc1ccc(OC2CCN(Cc3ccncc3)CC2)c(C(=O)N[C@H](C(N)=O)C(C)C)c1 returned RBX1-CUL1 inh 1.
`CN(C(=O)CC(c1cccc(O)c1)c1ccccc1Cl)C1CCOCC1` (stereo not drawn) gave RBX1-CUL1 inh 3.
For CN1C(=O)C(=C/C=C/c2ccco2)C(=O)N(C)C1=S the results were RBX1-CUL1 inh 45*.
For O=C1S/C(=C\c2cc(Cl)c(O)c(Cl)c2)C(=O)N1c1ccc(Cl)cc1 the results were RBX1-CUL1 inh 22.
`O=C(NC(=S)Nc1cccc2ccccc12)C(c1ccccc1)c1ccccc1` gave RBX1-CUL1 inh 1.
`CCN=C1CC=C(Br)C=C(C(=O)/C=C/c2c(Cl)cccc2Cl)C1=O` gave RBX1-CUL1 inh 90*.
Screening Cc1cnccc1CNC(=O)c1cc(CN(C)Cc2ccccc2)on1 returned RBX1-CUL1 inh 2.
CC(C)c1cc(N)cc(C(=O)O)c1O was read as RBX1-CUL1 inh 3.
Screening N#C/C(=N\Nc1c(Cl)cc(Cl)cc1Cl)C(=O)c1ccc(Cl)cc1 returned RBX1-CUL1 inh 82*.
For CCN=C1CC=CC=C(C(=O)/C=C/c2cccc(Cl)c2Cl)C1=O the results were RBX1-CUL1 inh 38*.
For COc1ccc(OC)c(NC(=O)C(C)Oc2ccc(C)cc2)c1 (stereo not drawn) the results were RBX1-CUL1 inh 2.
